Each structure is given as a SMILES string.
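Note: purified Escherichia coli-expressed rice kinase domain construct.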

This assay concerns LOC_OS04G57630-cb004. Nature of the assay: thermal shift delta Tm vs DMSO control; higher = stronger stabilization (binding). Conditions: 12.5 µM; protein concentration 2 µM. The essentials:
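Thermal shift values come from differential scanning fluorimetry on purified rice kinase domains made in E. coli, with melting temperatures obtained from Boltzmann fits. Samples of 19.5 μl held 2 μM kinase, 100 mM potassium phosphate pH 7.5, 150 mM NaCl, 10% glycerol, 5 × SYPRO Orange and compound in DMSO, and were heated from 25°C to 95°C at 0.05°C/s. Each shift is a triplicate mean relative to the DMSO-only protein sample.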
For `O=C1NC(=O)C(c2ccccc2[N+](=O)[O-])=C1Nc1ccc(O)c(Cl)c1`, the “thermal shift delta Tm” value is -0.28 °C. Next, `CCOc1cc2ncc(C#N)c(Nc3ccc(OCc4ccccn4)c(Cl)c3)c2cc1NC(=O)/C=C/CN(C)C` [Neratinib (HKI-272)]: 1.3 °C. As for `CCCS(=O)(=O)Nc1ccc(F)c(C(=O)c2c[nH]c3ncc(-c4ccc(Cl)cc4)cc23)c1F` [Vemurafenib (PLX4032, RG7204)], the “thermal shift delta Tm” value stood at 0.61 °C. Turning to `Cc1cn(-c2cc(NC(=O)c3ccc(C)c(Nc4nccc(-c5cnccn5)n4)c3)cc(C(F)(F)F)c2)cn1` [Radotinib], the “thermal shift delta Tm” value is 0.16 °C. In the case of `OC(c1cc(-c2ccc(Cl)cc2)nc2ccccc12)C1CCCCN1` (stereo not drawn) [Vacquinol-1], the “thermal shift delta Tm” value came out at 0.38 °C. Take `Cc1cc(CS(=O)(=O)c2ccccc2)cc(OCc2ccc(CN3CCC[C@@H]3CO)cc2)c1`: the “thermal shift delta Tm” value came out at 0.05 °C. Next, `Clc1ccc(Nc2nnc(Cc3ccncc3)c3ccccc23)cc1` [Vatalanib (PTK787) 2HCl]: -0.2 °C; `CN1CCN(c2ccc(Nc3cc(-c4cccc(-n5ccc6cc(C7CC7)cc(F)c6c5=O)c4CO)cn(C)c3=O)nc2)CC1`: 0.45 °C.

As for `O=C1NC(=O)[C@@H](c2cn3c4c(cccc24)CCC3)[C@@H]1c1c[nH]c2ccccc12` [Tivantinib (ARQ 197)], the “thermal shift delta Tm” value was 0.47 °C. Regarding `COc1cc(-c2cc(-c3ccc(N4CCNCC4)cc3)cnc2C)cc(OC)c1OC`, the “thermal shift delta Tm” value is 0.42 °C. As to `Cn1ncc(Cl)c1-c1cc(C(=O)N[C@H](CN)Cc2ccc(F)c(F)c2)oc1Cl`, the “thermal shift delta Tm” value worked out at 0.39 °C.

Regarding `C[C@H](Nc1ncnc2nc[nH]c12)c1cc2cccc(Cl)c2c(=O)n1-c1ccccc1` [Duvelisib (IPI-145, INK1197)], the “thermal shift delta Tm” value is -0.24 °C. Consider `COc1cc2ncnc(Nc3ccc(F)c(Cl)c3)c2cc1OCCCN1CCOCC1` [Gefitinib (ZD1839)], for which the “thermal shift delta Tm” value is -0.05 °C.

Regarding `C[C@@H](N)c1ccc(C(=O)Nc2ccnc3[nH]ccc23)cc1`, the “thermal shift delta Tm” value was 0.16 °C. On to `Cc1ccc(C(=O)Nc2cccc(C(F)(F)F)c2)cc1Nc1nc(-c2cccnc2)nc2c1cnn2C`, for which the “thermal shift delta Tm” value was found to be 0.31 °C. For the compound `O=C1NC(=O)/C(=C/c2ccc3nccc(-c4ccncc4)c3c2)S1`, the “thermal shift delta Tm” value worked out at 1.23 °C.

`Oc1c2ccccc2c2c3c(cccc13)N=N2`: the “thermal shift delta Tm” value came out at 2.27 °C. For `C=CC(=O)Nc1ccc2ncnc(Nc3cccc(Br)c3)c2c1` the value was 0.39 °C; for `COc1cc2nccc(Oc3ccc(NC(=O)NC4CC4)c(Cl)c3)c2cc1C(N)=O` [Lenvatinib (E7080)], 1.31 °C. For `CN1CCCN(C(=O)c2cccc(-c3ccc(/C=C4/C(=O)Nc5ccc(Cl)cc54)o3)c2)CC1` the value was 2.23 °C; for `CCc1cnn2c(NCc3ccc[n+]([O-])c3)cc(N3CCCC[C@H]3CCO)nc12`, -0.16 °C.

On to `O=C(Nc1ccc(OC(F)(F)F)cc1)c1sccc1NCc1ccnc2ccccc12`, for which the “thermal shift delta Tm” value is 0.49 °C.

On to `CCOC(=O)c1cnc2ccc(-c3cncc(NS(=O)(=O)c4ccccc4)c3)cn12`, for which the “thermal shift delta Tm” value was determined as 0.28 °C.

Consider `CCCNC(=O)Nc1ccc(Oc2ncnc3cc(OC)c(OC)cc23)cc1Cl`, for which the “thermal shift delta Tm” value is 0.94 °C.

With `Cc1cc(Nc2ncnc3ccc(-c4ccc(CNCCS(C)(=O)=O)o4)cc23)ccc1Oc1ccn2ncnc2c1` [HER2-Inhibitor-1], the “thermal shift delta Tm” value is 2.09 °C. For `COc1cc2c(Oc3ccc(NC(=O)C4(C(=O)Nc5ccc(F)cc5)CC4)cc3F)ccnc2cc1OCCCN1CCOCC1`, the “thermal shift delta Tm” value worked out at 6.98 °C. In the case of `Cn1cc(-c2ccc3c(c2)CCN3C(=O)Cc2cccc(C(F)(F)F)c2)c2c(N)ncnc21`, the “thermal shift delta Tm” value came out at 1.69 °C. For the compound `O=C(c1ccc(Nc2nccc(-c3cc4ccccc4s3)n2)cc1)N1CCC(N2CCCC2)CC1` [IKK-16 (IKK Inhibitor VII)], the “thermal shift delta Tm” value is 5.63 °C. As to `Cc1cc(NC(=O)c2cccc(NC(=O)/C=C/CN(C)C)c2)ccc1Nc1nccc(-c2cccnc2)n1`, the “thermal shift delta Tm” value stood at 7.66 °C. `CC(C)[C@H](CO)Nc1nc(Nc2cccc(Cl)c2)c2ncn(C(C)C)c2n1` [Purvalanol A]: the “thermal shift delta Tm” value was 1.65 °C. For `C=CC(=O)Nc1cccc(Nc2nc(Nc3ccc(OCCOC)cc3)ncc2F)c1` the value was 3.06 °C. For the compound `Cc1c(C(=O)Nc2ccc(Oc3ccnc4[nH]cc(-c5ccccc5)c34)c(F)c2)c(=O)n(-c2ccc(F)cc2)n1C`, the “thermal shift delta Tm” value turned out to be 0.42 °C. As for `COc1cc(Nc2ncc(F)c(Nc3ccc4c(n3)N(COP(=O)(O)O)C(=O)C(C)(C)O4)n2)cc(OC)c1OC` [Fostamatinib (R788)], the “thermal shift delta Tm” value amounted to 1.74 °C. Consider `CC(C)c1c2cc(-c3ccnc(NC4CCC(NC5CCOCC5)CC4)n3)ccc2nn1C` (stereo not drawn), for which the “thermal shift delta Tm” value was found to be 1.43 °C. Next, `Cc1nc2ccc(-n3ncc(C(=O)c4cc5ccccc5[nH]4)c3N)cc2[nH]1`: -0.26 °C. For `COc1cc2ncnc(Sc3nnc(C)s3)c2cc1OC`, the “thermal shift delta Tm” value was 0.11 °C.

For `CCOc1cn(-c2ccc(F)cc2C)nc1C(=O)Nc1ccc(Oc2ccnc3cc(OC)c(OC)cc23)c(F)c1`, the “thermal shift delta Tm” value was determined as 2.05 °C. Consider `COc1ccc([C@@H]2OC[C@H]3[C@@H]2CO[C@@H]3c2ccc(O[C@@H]3O[C@H](CO)[C@@H](O)[C@H](O)[C@H]3O)c(OC)c2)cc1OC` [Forsythin], for which the “thermal shift delta Tm” value is -0.22 °C.

For the origin of these results see the supplement of paper PMC9694430.
